Reference: PubChem BioAssay AID1259415 (National Center for Advancing Translational Sciences (NCATS), 2018)
Out of some 410,000 compounds screened, about 18,000 (4.4%) were called active. Not shown: some 7% with an inconclusive outcome. Shown is part of a subset that was picked to be rich in actives. A number with no mark means an inactive call. Cut-off read from the data, not from the text of the source: active = activity change below about -60%; inconclusive = no clear call, values can overlap the other calls; inactive = above about -39%.
% is set by controls: 0 for no effect and ±100 for the full control effect.

Test: qHTS Assay for inhibitors of the human cytomegalovirus (HCMV)
Conditions: HFF cells, HCMV-luciferase reporter, 72 h; at 57.5 µM; hits give low values
Summary of the method: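 Human foreskin fibroblasts infected with luciferase-reporter HCMV at MOI 1 PFU/cell, compounds at two doses. Luciferase measured 72 h post infection; normalized to buffer-only basal and Salinomycin (10uM) controls.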
`COc1ccc(NC(=O)c2cnc(Nc3ccc(C)c(Cl)c3)c3ccccc23)cc1OC` showed an activity change, negative = inhibition of -10.9%. `Cc1ccc(OCCSc2nc(C)c(Cc3ccccc3)c(=O)[nH]2)cc1` showed an activity change, negative = inhibition of -3.53%. With `Cc1ccc(C(=O)CC2(O)C(=O)N(CCc3ccccc3)c3ccc(Br)cc32)cc1` (stereo not given) the activity change, negative = inhibition was -97.7% (active). For `CCC1=Nc2cc(C(=O)NCCCOC(C)C)ccc2Sc2ccc(C)cc21`, the activity change, negative = inhibition was -62.8% (active). `O=C(CN1CCN(Cc2ccc(Cl)cc2)C1=O)NCc1ccc(F)cc1` gave an activity change, negative = inhibition of -24.9%. Work on `O=C(NCc1ccco1)/C(=C/c1cccc([N+](=O)[O-])c1)NC(=O)c1ccco1` yielded an activity change, negative = inhibition of 20.5%. In the case of `CCN(CC)CCCNC(=O)c1ccc2c(=O)n(Cc3ccc4c(c3)OCO4)c(=S)[nH]c2c1`, the activity change, negative = inhibition was 69.4%. For `CCc1cc2c(SCC(=O)Nc3ncc(Cl)c(C)c3Cl)ncnc2s1`, the activity change, negative = inhibition was -15.5%. Work on `COc1ccc(S(=O)(=O)c2cn(C)c3cc(N4CCCCC4)c(F)cc3c2=O)cc1` yielded an activity change, negative = inhibition of -2.52%. Molecule `CC(=NNC(=O)c1ccncc1)c1ccc(Cl)c(Cl)c1` has an activity change, negative = inhibition of -31%. Work on `COc1ccc2cc(-c3nc(Cl)c4c5c(sc4n3)CC(C)CC5)c(=O)oc2c1` (stereo not given) yielded an activity change, negative = inhibition of -12.7%. Molecule `COc1ccc(N(Cc2ccc(N(C)C)cc2)C(=O)c2ccc(S(C)(=O)=O)cc2)cc1` has an activity change, negative = inhibition of 6.32%. Work on `CCOC(=O)N1CCc2c(sc(NCc3cccc(F)c3)c2C(=O)Nc2ccccc2OCC)C1` yielded an activity change, negative = inhibition of 30.2%. `COC(=O)c1ccc2c(c1)N(CC(=O)Nc1ccc(C)c(C)c1)C(=O)c1ccccc1S2` gave an activity change, negative = inhibition of 6.12%. For `CCc1ccc(S(=O)(=O)c2nnn3c2nc(N2CCN(CC)CC2)c2sccc23)cc1`, the activity change, negative = inhibition was 9.37%. Molecule `Cc1nn(C)c2c1c(C(F)(F)F)cc(=O)n2C(C)C(=O)NCc1ccc(Cl)cc1` (stereo not given) has an activity change, negative = inhibition of 7.11%. `O=C(OCCO)c1cc(Cl)c(C(=O)OCCO)cc1Cl` gave an activity change, negative = inhibition of -29.4%. In the case of `CCC(=O)Nc1c(C(=O)N2CCN(c3ccc(F)cc3)CC2)oc2ccccc12`, the activity change, negative = inhibition was -20.1%. Work on `COc1cc(C(=O)Nc2ccc(OCc3cc(=O)n4ccc(C)cc4n3)cc2)cc(OC)c1OC` yielded an activity change, negative = inhibition of 58.3%. `C=Cc1ccc(Cn2c(C(=O)OC)cc3sc(C)cc32)cc1` gave an activity change, negative = inhibition of -33.1%. `Cc1ccc2c(c1)c1ncnc(N3CCc4ccccc4C3)c1n2C` showed an activity change, negative = inhibition of 110%. Molecule `Cc1nn(C)c(C)c1CN(C(=O)CCc1nnc(Cc2c[nH]c3ccccc23)o1)C(C)C` has an activity change, negative = inhibition of 9.02%. In the case of `Cc1cccc(Cn2c(SCc3ccc(C(=O)N4CCC(C)CC4)cc3)nc3ccncc32)c1`, the activity change, negative = inhibition was -62.6% (active). Work on `CCC[C@H]1[C@H](NCC2CCCCC2)CC[C@@]23CCCN2C(=O)CCC[C@@H]13` yielded an activity change, negative = inhibition of -6.34%. Work on `COc1ccccc1-c1nnc(SCC(N)=O)o1` yielded an activity change, negative = inhibition of 64.6%. Work on `CCCOC1CCCN(C(=O)c2cc(COc3cncc(Cl)c3)on2)C1` (stereo not given) yielded an activity change, negative = inhibition of 45.7%. `O=C(CSc1nnc(-c2cccs2)n1Cc1ccccc1)N1CCc2ccccc2C1` showed an activity change, negative = inhibition of -10.6%. With `CCCCCc1c(Cc2ccccc2)ncn1CCc1ccccc1OC` the activity change, negative = inhibition was -93.7% (active). Molecule `COc1ccc(S(=O)(=O)NCc2cccn2Cc2cccc(C)c2)cc1Cl` has an activity change, negative = inhibition of -8.25%. Work on `O=S(=O)(NCCS(=O)(=O)N1CCN(c2ccccc2)CC1)c1ccc(Cl)cc1` yielded an activity change, negative = inhibition of -35.4%. `COc1ccc(N2CC(C(=O)NCCN3C(=O)S/C(=C\c4cccnc4)C3=O)CC2=O)c(OC)c1` (stereo not given) gave an activity change, negative = inhibition of 24.9%. For `Cc1cccn2c(=O)c3cc(C(=O)NCCN4CCOCC4)c(=N)n(Cc4cccnc4)c3nc12`, the activity change, negative = inhibition was -86% (active). `O=C(NC1CCCC1)c1csc(C(O)c2cccc(Cl)c2)n1` (stereo not given) gave an activity change, negative = inhibition of -12.9%. Work on `CC(=O)OC[C@@H]1CN(Cc2ccccc2)C[C@H](n2cnc3c(NCc4ccco4)ncnc32)O1` yielded an activity change, negative = inhibition of -0.673%. For `COc1ccc(-c2csc(C(O)c3cccc(Cl)c3)n2)cn1` (stereo not given), the activity change, negative = inhibition was -37.6%. For `CC(C)c1ccc(NC(=O)CN(C)S(=O)(=O)c2ccc3c(c2)c(=O)n(C)c(=O)n3C)cc1`, the activity change, negative = inhibition was -106% (active). In the case of `COc1ccc(/C=C/c2nc(C#N)c(NCc3ccc(F)cc3)o2)cc1OC`, the activity change, negative = inhibition was 9.25%. For `CCc1ccccc1NC(=O)Cc1ccc(NC(=O)N2CCCCc3ccccc32)cc1`, the activity change, negative = inhibition was 18.7%. `CNc1nc(SC)nc(N(C#N)CC(=O)OC)n1` gave an activity change, negative = inhibition of 81.6%. `CCCCN(C)c1nnc(NC(=O)Nc2ccc(Br)c(C)c2)s1` gave an activity change, negative = inhibition of -4.35%. `OCC1(Cc2ccccc2C(F)(F)F)CCN(Cc2ccncc2)CC1` gave an activity change, negative = inhibition of 71%. For `CCCCN(C)CCCNC(=O)CN1N=C(c2ccc(OC)cc2)CCC1=O`, the activity change, negative = inhibition was -26.4%. `CCCC(=O)Nc1ccc(NC(=O)c2sc3ccccc3c2Cl)cc1` showed an activity change, negative = inhibition of 0.957%. Molecule `O=C(Cn1nnc(-c2ccccc2)n1)NC(=O)NC1CCCC1` has an activity change, negative = inhibition of 11.9%. `CCCCN(CC)CCCNC(=O)c1nn(C)c2c1CS(=O)(=O)c1ccccc1-2` gave an activity change, negative = inhibition of -8.91%. With `O=C(/C=C/c1cccc([N+](=O)[O-])c1)NCCSCc1ccco1` the activity change, negative = inhibition was -19.7%. For `CCCCOC(=O)/C(C#N)=C/c1ccc(-c2cccc(C(F)(F)F)c2)o1`, the activity change, negative = inhibition was -3.64%. For `CCCNS(=O)(=O)c1ccc(CCC(=O)N2CCCC2)cc1`, the activity change, negative = inhibition was -28.5%. For `CC(Sc1nnc2c(n1)C1CCC2(C)C1(C)C)C(=O)Nc1ccccc1` (stereo not given), the activity change, negative = inhibition was -60.9% (active). Work on `Cc1cccc(N2CCN(c3ccc(C(=O)O)cc3NC(=O)c3ccccc3F)CC2C)c1` (stereo not given) yielded an activity change, negative = inhibition of -4.85%. With `CCc1ccc(OCC(=O)OCC(=O)c2c(N)n(C)c(=O)n(C)c2=O)cc1` the activity change, negative = inhibition was -68.3% (active). `COc1cc(OC)cc(-c2cc3ccc(F)cc3cn2)c1` showed an activity change, negative = inhibition of 59.6%. In the case of `COc1ccc2c(c1)C(c1cccs1)=NNC(c1cccnc1)=N2`, the activity change, negative = inhibition was -22.6%. Molecule `COc1cc(OC)c(C(=O)NC2CC(C)(C)NC(C)(C)C2)cc1OC` has an activity change, negative = inhibition of 37.1%. With `CCC(CC)c1nn2cc(-c3ccccc3)nc2s1` the activity change, negative = inhibition was -21.9%. Work on `Cc1ccc(N(Cc2ccccc2O)C(=O)c2ccccc2F)cc1` yielded an activity change, negative = inhibition of -8.68%. In the case of `CCc1ccc2c(c1)NC(=O)C2(C)Cc1ccc(OC(F)(F)F)cc1` (stereo not given), the activity change, negative = inhibition was -75.3% (active). For `Cn1c(NC(=O)c2ccccc2)nc2ccccc21`, the activity change, negative = inhibition was -84.9% (active). With `CCOC(=O)c1c(CC(C)C)csc1/N=C/C1=C(O)CCCC1=O` the activity change, negative = inhibition was -98.2% (active). Molecule `CCOC(=O)CN(C(=O)COc1nc(-c2ccccc2)cc(C)c1C#N)c1ccc(F)cc1` has an activity change, negative = inhibition of -37.6%. With `CCCc1cc(=O)n2[nH]c(NCc3ccc(CC)cc3)nc2n1` the activity change, negative = inhibition was -6.39%. `Cc1ccc(S(=O)(=O)Nc2ccccc2CNc2c(C)n(C)n(-c3ccccc3)c2=O)cc1` gave an activity change, negative = inhibition of -7.12%. For `CCC(=C/c1sc2ccc3ccccc3c2[n+]1C)/C=C1\Sc2ccc3ccccc3c2N1C`, the activity change, negative = inhibition was -100% (active). In the case of `Cc1ccc(-n2nc3c(c2NC(=O)CCC2CCCCC2)CS(=O)C3)cc1` (stereo not given), the activity change, negative = inhibition was -68.2% (active). Work on `Cc1ccccc1S(=O)(=O)N[C@H]1CC[C@@]23CCCN2C(=O)CCC[C@H]3[C@H]1C` yielded an activity change, negative = inhibition of -19.4%. Work on `Cc1ccc(C(O)c2nnc(Nc3cccc(Oc4ccccc4)c3)s2)cc1` (stereo not given) yielded an activity change, negative = inhibition of -5.85%. For `CSc1ccc(NC(=O)Cn2nnnc2-c2ccccc2F)cc1`, the activity change, negative = inhibition was 13%. `O=C(COC(=O)CCc1c[nH]c2ccccc12)Nc1cccc(Cl)c1` gave an activity change, negative = inhibition of -16%. Molecule `COc1ccccc1CNC(=O)CCn1c(=O)c2ccccc2n(CC(=O)Nc2ccc(Br)cc2F)c1=O` has an activity change, negative = inhibition of -12.3%. For `N#CC1=C(SCc2ccc(C#N)cc2)N=C(N)C(c2nc(-c3ccccc3)cs2)C12CCCCC2` (stereo not given), the activity change, negative = inhibition was -98.4% (active). Molecule `CCOC(=O)c1c(NC(=O)/C=C/c2ccc(OC)cc2)sc2c1CCC(C)C2` (stereo not given) has an activity change, negative = inhibition of -22.4%. `CCOc1ccccc1CNC(=O)c1ccc2c(c1)nc1n2CCC(C)C1` (stereo not given) gave an activity change, negative = inhibition of 33.3%. For `CCOc1ccc(C(=O)Nc2ccc3nc4c(c(Nc5ccccc5OC)c3c2)CCCC4)cc1`, the activity change, negative = inhibition was -83.9% (active). For `CCn1c(CNC(=O)C23CC4CC(CC(C4)C2)C3)nnc1SCC(=O)Nc1ccc(OC)cc1`, the activity change, negative = inhibition was 10%. Molecule `COc1cc(C(=O)NNC(=O)c2ccc(S(=O)(=O)N3CCCCC3)cc2)cc(OC)c1OC` has an activity change, negative = inhibition of 41.5%. With `O=C1C=C[C@]23OCCC[C@@]2(CCCO)CCCC3=C1` the activity change, negative = inhibition was -2.29%. Molecule `Cc1ccc(NC(=O)Cn2nnc3sc4c(c3c2=O)CCC(C)C4)cc1` (stereo not given) has an activity change, negative = inhibition of -19.7%. With `Cc1[nH]c(N)nc(=S)c1CCCNc1ccccc1` the activity change, negative = inhibition was -99.8% (active). In the case of `CCOC(=O)c1c(NC(=O)CSc2cn(CCNC(=O)c3cccc(C(F)(F)F)c3)c3ccccc23)sc2c1CCC2`, the activity change, negative = inhibition was -7.22%. Molecule `CCC(=O)Nc1cccc(NC(=O)CSc2nnc(-c3ccc(NS(C)(=O)=O)cc3)n2C)c1` has an activity change, negative = inhibition of -2.35%. `COc1ccc(CNC(=O)CS(=O)Cc2nc(-c3cccc(C)c3)oc2C)cc1` (stereo not given) showed an activity change, negative = inhibition of -7.8%. For `Cc1ccccc1CN1C[C@@H]2C[C@@H](c3cn(C)nc3-c3ccccc3)N3CCC[C@@]23C1=O`, the activity change, negative = inhibition was 32.8%. Work on `CCOc1ccc2ccccc2c1/C=N/NC(=O)c1c(C)cc(C)[nH]c1=O` yielded an activity change, negative = inhibition of -32.4%. In the case of `CCCC(=O)n1nc(NCc2ccc(OC)cc2)nc1NCc1ccc(OC)cc1`, the activity change, negative = inhibition was -26.6%. Work on `COc1cc(/C=C/CNC[C@H]2O[C@@H](n3cnc(C(N)=O)n3)[C@H](O)[C@@H]2O)ccc1O` yielded an activity change, negative = inhibition of -3.95%.
